Compound activity (PubChem)
Cruzain noTriton – cruzain (T. cruzi) inhibition without detergent; purified cruzain, Z-FR-AMC fluorescence, no detergent; Potency, µM, usual class: inhibitors; 200,000 compounds, 2.3% hits; P25779; note: nearly all actives have a fitted effect of over 40% in size
Target sequence (P25779 123-467 limits assumed): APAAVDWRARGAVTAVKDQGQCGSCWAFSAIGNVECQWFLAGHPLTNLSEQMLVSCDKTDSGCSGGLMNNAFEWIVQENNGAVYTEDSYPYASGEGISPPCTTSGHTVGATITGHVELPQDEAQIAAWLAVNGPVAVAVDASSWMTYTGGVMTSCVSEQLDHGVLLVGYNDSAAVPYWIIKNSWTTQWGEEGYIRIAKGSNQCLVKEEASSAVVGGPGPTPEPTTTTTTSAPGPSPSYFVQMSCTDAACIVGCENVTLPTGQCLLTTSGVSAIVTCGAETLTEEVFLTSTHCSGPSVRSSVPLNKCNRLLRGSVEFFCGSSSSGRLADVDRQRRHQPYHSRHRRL
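Purified cruzain at 1.5 nM, pre-incubated 15 min with compound at room temperature in 100 mM sodium acetate pH 5.5, 5 mM DTT, 0.00005% Triton X-100. Reaction started with 2 uM Z-FR-AMC; AMC fluorescence increase over 60 s gives rate.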
Cruzain Triton – cruzain (T. cruzi) inhibition with detergent. 200,000 compounds, 0.43% hits. AID 1478. P25779. purified cruzain, Z-FR-AMC fluorescence, 0.01% Triton. Potency, µM, actives largely listed as inhibitors; note: nearly all actives have a fitted effect of over 40% in size
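Purified cruzain (1.5 nM final) was preincubated with compounds for 15 min at room temperature in 100 mM sodium acetate pH 5.5, 5 mM DTT, 0.01% Triton X-100. Reaction started with 2 uM Z-FR-AMC; AMC fluorescence change over 60 s gave activity.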
Hits are given with their value; . = inactive; ? = inconclusive. A selection: hits, their analogues and other compounds. The true share with any hit is near 2.5%. Calls come from the whole dose curve; as a rule, active = well fitted curve in the direction sought with a large enough effect; inconclusive = small, poorly fitted or top-dose-only effect, or another doubt; inactive = no such curve, though single readings can be large; an effect the other way counts as inactive or inconclusive.

SMILES | Cruzain noTriton | Cruzain Triton
Cn1c(CNC(=O)CSc2n[nH]c(-c3ccccc3Cl)n2)nc2ccccc21 | . | .
O=C(CSc1ncc2c(n1)-c1cc(Cl)ccc1N(Cc1ccccc1F)S2(=O)=O)Nc1cccc(C(F)(F)F)c1 | 15.8µM | .
COc1cccc(CNC(=O)c2cccn2-c2nnc(N3CCCC3)s2)c1 | . | .
O=C(/C=C/Nc1ccccc1F)c1ccc(Br)cc1 | ? | .
Cc1cccc(NS(=O)(=O)c2ccc3[nH]c4c(c3c2)CCCCCC4)c1 | . | .
CCc1ccc(NCc2cc3ccc(OC)cc3n(CC(=O)Nc3ccc(C)c(Cl)c3)c2=O)cc1 | 25µM | .
CCOc1ccc(CNC(=O)c2ccccc2NC(=O)c2nsc3ccccc23)cc1 | . | .
O=C(Nc1ccc(S(=O)(=O)N2CCCC2)cc1)C1COc2ccccc2O1 (centres undefined) | . | .
COc1ccccc1C(=O)Nc1ccc2c(c1)nc(CCNC(C)=O)n2C | . | .
O=C(NCCc1ccccc1)C(=O)N/N=C/c1ccc2c(c1)OCO2 | 20µM | .
COc1cccc(N2CCN(C(=O)C3CCC(CNS(=O)(=O)c4ccc(Br)s4)CC3)CC2)c1 (centres undefined) | . | .
COc1ccc(/C=C2/C(=O)N(c3nc4ccccc4s3)N=C2CSc2ccc(Cl)cc2)cc1 | 3.2µM | .
Cc1ccc(CNC(=O)c2sc3nc(-c4ccc(F)cc4)ccc3c2N)cc1 | . | .
Cc1ccc(CN(Cc2ccco2)c2cnc(S(C)(=O)=O)nc2C(=O)Nc2ccc(Br)cc2)o1 | . | .
Cc1ccc(-c2cn(-c3ccc(Cl)cc3)c(S(=O)(=O)CC(=O)Nc3ccccc3)n2)cc1 | 15.8µM | .
CCOC(=O)NC(=O)/C(C#N)=N\Nc1ccc(Cl)cc1 | 5µM | .
COc1cc(OC)cc(-c2nc3ccccc3c(=O)n2OC(=O)c2ccccc2C)c1 | . | .
COc1ccc(Nc2nnc(SCc3cc([N+](=O)[O-])cc4c3OCOC4)s2)cc1 | 20µM | .
COc1nc(OC)nc(N2CCCCCC2)n1 | . | .
O=C(Nc1nnc(SCc2cccc3ccccc23)s1)C1COc2ccccc2O1 (centres undefined) | 25µM | .
CC(C)c1ccc(/C=C(\C#N)c2nc(-c3ccc(O)cc3)cs2)cc1 | ? | .
Cc1c(C(=O)NCc2ccccc2Cl)sc2nc3n(c(=O)c12)CCCC3 | . | .
CCOC(=O)CCc1nc2ccccc2[nH]1 | . | .
COc1cccc(-n2c(SCc3cccc(C)c3)nc3c([nH]c4ccccc43)c2=O)c1 | 16µM | .
Cc1cccc(S(=O)(=O)c2c(N)n(/N=C/c3ccccc3)c3nc4ccccc4nc23)c1 | 4µM | .
SMILES | Cruzain noTriton | Cruzain Triton
CSCCC(NC(=O)c1ccccc1)C(=O)OCC(=O)Nc1ccc(C)c(Cl)c1 (centres undefined) | . | 14µM
O=C(Nc1ccccc1)C1CCN(S(=O)(=O)c2ccc3[nH]c4c(c3c2)CCCCC4)CC1 | 16µM | .
CCc1ccccc1Nc1cc(C(=O)NC2CCC(C)CC2)c2ccccc2n1 (centres undefined) | . | .
COc1ccccc1CNC(=O)CSC1=Nc2ccccc2N=C(c2ccc(F)cc2)C1 | . | .
Cc1ccc2nc3c(c(Nc4ccc(C)c(C)c4)c2c1)CCC3 | ? | .
Cc1cccc(-c2c3c(=O)n(C)c(=O)n(C)c3cn2-c2cc(N)c(Cl)cc2Cl)c1 | . | .
COc1ccccc1CNC(=O)c1ccc2[nH]c(C)c(C)c2c1 | . | .
COc1ccc(-c2nc3c(c(=O)[nH]c(=O)n3Cc3ccccc3)n2C)cc1 | . | .
COc1ccccc1N1CCN(C(=O)Nc2ccc([N+](=O)[O-])cc2)CC1 | . | .
O=C(COC(=O)CNC(=O)c1ccc(Cl)cc1)Nc1ccc(Cl)cc1C(F)(F)F | 6.3µM | 8.9µM
CCN1C(=O)c2c(C)nc3ccccc3c2C1=O | . | .
CS(=O)(=O)N1CCC[C@@]2(CCN(C(=O)Nc3cccc(C#N)c3)C2)C1 | . | .
O=C(COC(=O)c1cc(-c2cccs2)nc2ccccc12)NCc1ccco1 | . | 25µM
CN(C)S(=O)(=O)c1ccc2c(c1)N(CC(=O)Nc1ccc(F)cc1)C(=O)CS2 | . | .
Cc1ccc2c(c1)N(C(=O)C1CCN(S(=O)(=O)c3c(C)noc3/C=C/c3ccccc3F)CC1)CCO2 | 13µM | .
COc1ccc(N2C(=O)CC(S/C(N)=N/N=C(\C)c3cccs3)C2=O)cc1 (centres undefined) | . | .
COc1cccc(CSc2nc3sc(C)c(C)c3c(=O)n2Cc2ccco2)c1 | 25.1µM | .
O=c1c2ccccc2nc(SCc2ccc([N+](=O)[O-])cc2)n1-c1ccccc1 | ? | .
CC(=O)c1cccc(NC(=O)C(OC(=O)c2cccc(S(=O)(=O)N(C)c3ccccc3)c2)c2ccccc2)c1 (centres undefined) | 25µM | .
N#CC(C(=O)Nc1ccccc1)=C1Nc2ccccc2N1 | . | .
CCCN(Cc1cccs1)C(=O)Nc1ccc(Br)cc1F | . | .
